# GPR151 ag: activators of human GPR151, primary screen, cell-based, PathHunter beta-arrestin, luminescence. G-protein coupled receptor 151 (Homo sapiens), Q8TDV0. activation, % at 11.2 µM. AID 1508602, 2020. 650,000 compounds, 1% hits. PathHunter beta-arrestin GPR151 cells; in the data active means activation above about 4.9%;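 further: 0% = median of compound wells and 100% = cells with positive control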
# FBW7 activator: FBW7 E3 ligase activators, primary screen, biochemical, AlphaScreen, human. AlphaScreen FBW7–phospho-cyclin E peptide binding, activator screen. normalized activity (activation), % at 26.1 µM. 650,000 compounds, 0.13% hits. AID 1259310, 2017; in the data active means normalized activity above about 1.9%;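 further: purified mutant Fbw7 with reduced substrate affinity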
# Target sequence (Q969H0 whole entry, looked up): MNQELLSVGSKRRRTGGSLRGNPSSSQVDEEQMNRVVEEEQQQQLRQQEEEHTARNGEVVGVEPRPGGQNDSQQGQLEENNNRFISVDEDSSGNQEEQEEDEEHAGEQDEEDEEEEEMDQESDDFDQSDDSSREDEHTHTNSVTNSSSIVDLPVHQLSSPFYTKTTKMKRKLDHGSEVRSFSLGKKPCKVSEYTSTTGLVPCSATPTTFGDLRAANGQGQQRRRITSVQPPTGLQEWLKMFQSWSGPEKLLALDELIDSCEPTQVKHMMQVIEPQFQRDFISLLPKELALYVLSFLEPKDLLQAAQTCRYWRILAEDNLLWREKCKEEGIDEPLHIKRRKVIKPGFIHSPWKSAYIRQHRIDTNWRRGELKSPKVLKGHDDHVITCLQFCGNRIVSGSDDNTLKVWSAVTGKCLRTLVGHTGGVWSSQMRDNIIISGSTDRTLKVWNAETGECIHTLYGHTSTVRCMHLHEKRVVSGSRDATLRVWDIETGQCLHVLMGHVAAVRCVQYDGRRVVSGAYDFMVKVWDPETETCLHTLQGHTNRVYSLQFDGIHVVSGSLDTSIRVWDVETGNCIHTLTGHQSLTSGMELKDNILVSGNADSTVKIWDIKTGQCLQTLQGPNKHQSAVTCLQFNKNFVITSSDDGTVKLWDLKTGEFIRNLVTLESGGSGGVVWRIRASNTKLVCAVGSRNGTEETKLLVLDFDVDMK
# TEAD-YAP inh: TEAD-YAP interaction inhibition, primary screen, TEAD-YAP interaction inhibitor project, luminescence, HEK-TIYL cells; inhibition, % at 9.12 µM; 640,000 compounds, 1.4% hits; TEAD-Gal4/YAP UAS-luciferase luminescence; in the data active means inhibition above about 32%;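 further: 0% = median of test compound wells and 100% = reference inhibitor wells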
# MITF primary: MITF inhibitors, primary screen, biochemical, AlphaScreen, human | 650,000 compounds, 0.91% hits | inhibition, % at 2.6 µM | AID 1259374, 2018 | AlphaScreen MITF homodimerization, bead proximity signal; in the data active means inhibition above about 50%;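 further: 0% = vehicle wells with protein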
# Active calls of the source: *. The list is not random: actives were taken first. Their share in the collection is about 3.5%.
SMILES,GPR151 ag,FBW7 activator,TEAD-YAP inh,MITF primary
Nc1c(C(=O)Nc2ccc3c(c2)OCCO3)sc2nc3cc4c(cc3cc12)OCCO4,0,0,-77,11
O=C1NC(=O)N(c2cccc(F)c2)C(=O)/C1=C/c1ccc(I)o1,1,0,11,78*
Clc1cccc(-c2cnnc(N3CCN(C4CCCC4)CC3)n2)c1,0,0,1,18
Cc1ccccc1OCC(=O)Nc1ccc(-c2cc3ccccc3oc2=O)c(C)c1,0,0,45*,13
Cc1ccc(C(=O)CN(C(=O)c2ccc([N+](=O)[O-])cc2)N2C(=O)c3ccccc3C2=O)cc1,-3,0,3,0
O=C(NCCCN1CCCC1=O)c1cc(COc2ccc3ncccc3c2)on1,1,0,37*,-10
COc1ccc(C(=O)c2ccco2)cc1,1,0,-25,13
COc1ccccc1N1CCN(C(=O)CN2CC=C[C@@H]2C(=O)NCCc2ccccc2)CC1,0,0,42*,-22
CCc1ccc(-n2c(N)c(C(=O)Nc3ccccc3)sc2=S)cc1,-1,0,-20,9
COCn1c(C(C)O)nc2ccccc21 (stereo not given),0,0,-3,5
COc1cccc(OC2=C(Cl)C(=O)N(c3ccccc3Cl)C2=O)c1,0,0,2,-2
COc1cc2nc(-c3ccc(N4C(=O)c5ccc(-c6nc7cc(OC)c(OC)cc7c(=O)o6)cc5C4=O)cc3)oc(=O)c2cc1OC,0,0,-12,8
Cc1cccc(NC(=O)c2cnc(N3CCN(c4ccccn4)CC3)c3ccccc23)n1,0,0,40*,5
O=C(Cc1cn(-c2ccc(Nc3ccc(N4CCOCC4)cc3)nn2)c2ccccc12)NCc1ccccc1,-1,0,48*,14
NS(=O)(=O)c1ccc(Nc2nccc(-c3cccc(Nc4ccccc4)c3)n2)cc1,3,0,54*,1
O=C(O)c1cc(-c2ccc3c(c2)OCO3)nc2cc3c(cc12)OCCO3,0,0,32*,16
Cc1cccc(NC(=O)Nc2cnn(-c3cccc(C(=O)Nc4cc(C)c(C)c(C)c4)c3)c2)c1,1,0,-4,-9
CC(=O)N1CCN(Cc2ccc3c(c2)CN(C(=O)C2(C)CCCCC2)CCO3)CC1,-1,0,3,-1
COc1ccc(NC(=O)c2sc3ncn(CC(=O)N4CCCCC4)c(=O)c3c2C)c(OC)c1,-1,0,3,1
N[C@H](Cc1cccc(Cl)c1)c1nc2ccc(-c3cn[nH]c3)cc2c(=O)[nH]1,0,-1,69*,-9
NC(=O)c1ccccc1Nc1nccc(-c2ccccc2)n1,-2,0,40*,12
CCOCCCNCC(O)COc1c(Cl)cccc1Cl (stereo not given),-1,0,52*,30
Cn1c(Nc2nccc(Nc3ccc(N4CCOCC4)cc3)n2)nc2ccccc21,4,0,54*,22
Cc1cc(C)cc(NC(=O)N[C@H]2C[C@H]3C(=O)N[C@@H](CCCCN)C(=O)N3C2)c1,1,-1,-2,3
CC(C)CS(=O)(=O)C1=NN2C(=N)/C(=C\c3ccc(N(C)C)cc3)C(=O)N=C2S1,0,0,-10,12
SMILES,GPR151 ag,FBW7 activator,TEAD-YAP inh,MITF primary
NC(=O)C1(N2CCCCC2)CCN(C(=S)Nc2ccc(F)cc2)CC1,-1,0,13,2
O=C(Nc1ccc(NC(=O)C2CCCCC2)nc1)C1CC1,0,0,0,-2
O=C(CSC1=NC(=O)C(Cc2ccccc2)C(=O)N1)Nc1cccc(Cl)c1 (stereo not given),0,0,-5,-2
COc1cc(/C=C2/NC(=O)N(Cc3ccc(Br)cc3)C2=O)cc2c1OCO2,1,0,60*,-2
COC(=O)COc1ccc(S(=O)(=O)NCc2ccc(Cl)cc2Cl)cc1C,0,0,4,11
O=C(O)c1ccc(NC(=O)c2cccc3c(Br)cccc23)cc1,0,0,-6,10
COc1cc(N2CCOCC2)ccc1Nc1cc(Nc2ccccc2C(N)=O)c(C(F)F)cn1,0,0,-11,-5
CCn1nc(C)cc1C(=O)N(CC1CCCO1)c1nc2cc(C)cc(C)c2s1 (stereo not given),-2,0,41*,14
Cn1c(Nc2nc(NCCc3ccc(O)cc3)c3ncn(C4CCCCC4)c3n2)nc2ccccc21,-1,0,35*,3
O=C(NCC1CCCO1)C1CC1c1ccccc1 (stereo not given),2,0,15,7
COc1ccc(CCNc2cc(-c3ccccc3)nc(N)n2)cc1,0,0,42*,3
O=C(NC1(c2ccccc2)CC1)c1cc(COc2ccc3ncccc3c2)on1,0,0,58*,-5
FC(F)(F)c1cccc(CNc2nc(NCc3cccnc3)nc3c2ncn3-c2ccccc2)c1,0,0,48*,-8
COc1ccc(NC(=O)NC(=O)c2c(Cl)ccc(Cl)c2OC)cc1,-2,0,38*,-1
COCCNc1ccnc2c(-c3ccccc3Cl)cnn12,1,0,58*,0
Cc1ccc(/C=C2/SC(=O)NC2=S)o1,1,0,-5,76*
Cc1ccc(NC(=O)c2c(O)c3c([nH]c2=O)CCCC3)cc1,-1,0,2,2
C/C(=N\NC(=O)NC1CCCCC1)c1ccccc1O,1,0,0,2
Cc1cc(NCCc2ccc(S(N)(=O)=O)cc2)n2nc(-c3ccc(Cl)cc3)cc2n1,-3,1,11,-1
CCN1CCN(C2CCN(Cc3cccc([N+](=O)[O-])c3)CC2)CC1,2,0,8,23
O=c1c2oc3ccccc3c2ncn1Cc1cccc2ccccc12,-1,0,3,-5
O=Cc1c(O)n(-c2ccc(Cl)cc2)c(=O)[nH]c1=O,0,2.5*,12,14
Cc1cc(C)c(OCCCCN2CCNCC2)c(C)c1,0,0,-4,0
CCOCCn1cnc2sc(C(=O)NC3CCCCCC3)c(C)c2c1=O,0,0,-5,-5
CC(C)(C)c1ccc(C(=O)Nc2nnc(SCC(=O)O)s2)cc1,-1,0,71*,-8
CC1CC(C)CN(c2ncnc3c2cnn3-c2ccc(Cl)cc2)C1 (stereo not given),1,0,34*,-12
COc1ccc(Cl)cc1NS(=O)(=O)c1ccc(C)cc1OC,0,0,52*,-7
Cc1cc(/C=C2\C(=O)NC(=S)N(c3ccc(F)cc3)C2=O)c(C)n1-c1cccnc1,-2,0,0,110*
NC(=O)c1oc2ccccc2c1NC(=O)c1ccc(Cl)cc1,0,0,4,6

# Compound activity (PubChem)
